A word on the inhibition: it is the drop in the measured response relative to a control, in per cent.

The values below come from PubChem BioAssay AID1626 (SRMLSC, 2009).

Out of some 220,000 compounds screened, about 2,000 (0.91%) were called active. Inconclusive results (about 2%) are left out. Rule as the data show it: inconclusive = inhibition above about 80% without an active follow-up result; inactive = below that; test concentration not stated here. A selection follows. Entries with a potency or affinity are not part of this list.

This test can be described thus: M. tuberculosis H37Rv growth inhibitors, H37Rv strain (AID 1626).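 Also: bacteria incubated seven days before Alamar blue readout; 0% = bacteria only wells and 100% = bacteria with antibiotic wells.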 The settings on record: hits give high values, concentration not given here.
In the case of `CC1CCc2c(sc3nc(CSc4nnnn4C)[nH]c(=O)c23)C1` (stereo not drawn), the inhibition was 42.6% (inactive).

For `CCCCNC(=O)Nc1cnn(CC)c1C(N)=O`, the inhibition was -2.68% (inactive).

Take `O=C1O/C(=C/c2ccccc2)c2ccccc21`: the inhibition was 2.2% (inactive).

In the case of `O=C1O/C(=C\c2ccccc2)c2ccccc21`, the inhibition is 1.65% (inactive).

With `Nc1nnc(SCC(=O)N2CCN(c3ccccc3)CC2)n1-c1ccccc1`, the inhibition is -16.5% (inactive).

In the case of `Cc1[nH]nc2c1C(=O)CCC2`, the inhibition was -7.75% (inactive).

Consider `CC(C)(C)n1cnnc1Sc1ncccc1[N+](=O)[O-]`, for which the inhibition is -0.66% (inactive).

As for `Nc1nnc(Sc2ccc(Cl)cc2[N+](=O)[O-])s1`, the inhibition is 6.61% (inactive).

On to `CC(C)(C)c1csc(Sc2ncccc2[N+](=O)[O-])n1`, for which the inhibition is 7.08% (inactive).

On to `O=c1ccnc(Sc2ncccc2[N+](=O)[O-])[nH]1`, for which the inhibition is 7.87% (inactive).

Consider `Cc1ccc(N/C=C(\C#N)S(=O)(=O)c2ccccc2)cc1`, for which the inhibition is 1.01% (inactive).

As to `CC(=O)c1cc(-c2ccc(F)cc2)n(CCC(=O)Nc2cc(C)[nH]n2)c1C`, the inhibition is 5.45% (inactive).

For the molecule `Cn1c(N)c(-c2nc3cccnc3n2C)sc1=S`, the inhibition is 2.49% (inactive).

As for `Cc1cc(NC(=O)c2cccs2)n(-c2nc3ccccc3[nH]2)n1`, the inhibition was 94.8% (inactive).

As for `Cc1cc(NC(=O)c2ccc(C)s2)n(-c2nc3ccccc3[nH]2)n1`, the inhibition was 83.6% (inactive).

Take `CC(=O)Nc1nc2ccccc2[nH]1`: the inhibition is -9.36% (inactive).

In the case of `Cc1cc(NC(=O)c2ccccc2)n(-c2ccccc2)n1`, the inhibition is -5.06% (inactive).

With `Cc1cc(NC(=O)c2ccccc2F)n(-c2nc3ccccc3[nH]2)n1`, the inhibition is 55.8% (inactive).

In the case of `O=C(Nc1nc2ccccc2[nH]1)c1cccs1`, the inhibition is 56.3% (inactive).

`COc1cccc(OC)c1C(=O)Nc1cc(C)nn1-c1nc2ccccc2[nH]1`: the inhibition was 53.2% (inactive).

For `COc1ccc(C(=O)Nc2cc(C)nn2-c2nc3ccccc3[nH]2)c(OC)c1`, the inhibition is 57.3% (inactive).

Regarding `OCC1(Cc2ccccc2)CCN(Cc2ccc(C(F)(F)F)cc2)CC1`, the inhibition was 10.2% (inactive).

For `CC1(C)C(c2ccc(Cl)cc2)=[N+]([O-])C2(CCCC/C2=N\O)N1O` (stereo not drawn), the inhibition is 2.14% (inactive).

In the case of `O=C(N/N=C/c1cc(Br)cs1)c1ccc2c(c1)OCCO2`, the inhibition was 6.73% (inactive).

Consider `O=C(CSc1nnc(-c2ccco2)n1CC1CCCO1)c1ccc(F)cc1` (stereo not drawn), for which the inhibition is -15.7% (inactive).

As to `N#CCSc1nc2ccccc2c(=O)n1CC1CCCC1`, the inhibition is -2.18% (inactive).

`CC(Sc1ccc(Br)cc1)C(N)=O` (stereo not drawn): the inhibition is -7.76% (inactive).

Take `Cc1nc(N(C)C)c2sc(=S)n(-c3ccccc3)c2n1`: the inhibition was 0.72% (inactive).

Consider `C/C(=N\NS(=O)(=O)c1ccc([N+](=O)[O-])cc1)c1ccc(NC(=O)c2ccco2)cc1`, for which the inhibition was -1.1% (inactive).

Take `C=CCNC(=O)CSc1nnc(-c2ccccc2Br)n1-c1cccc(C(F)(F)F)c1`: the inhibition is 5.16% (inactive).

Consider `COc1cc(C(=O)Nc2nc3ccccc3[nH]2)cc(OC)c1OC`, for which the inhibition was 75.8% (inactive).

As for `Cc1cc(NC(=O)c2ccc(F)cc2F)n(-c2nc3ccccc3[nH]2)n1`, the inhibition was 4.49% (inactive).

For `CCOc1ccccc1OCC(=O)Nc1nc2ccccc2[nH]1`, the inhibition is 9.65% (inactive).

For `O=C(NCCc1nc2ccccc2[nH]1)c1ccc(Cl)c([N+](=O)[O-])c1`, the inhibition was -1.68% (inactive).

For the molecule `O=C(Nc1nc2ccccc2[nH]1)c1ccc([N+](=O)[O-])cc1`, the inhibition was 75% (inactive).

Take `COc1cccc(C(=O)Nc2nc3ccccc3[nH]2)c1`: the inhibition was 46.1% (inactive).

`Cc1cc(NC(=O)/C=C/c2ccccc2Cl)n(-c2nc3ccccc3[nH]2)n1`: the inhibition was 66.7% (inactive).

As to `Cc1cc(C)c(OCC(=O)Nc2nc3ccccc3[nH]2)c(C)c1`, the inhibition was 9.75% (inactive).

As for `COCCn1c(SCC(=O)Nc2sc(C)c(C)c2C#N)nnc1-c1ccc(OC)cc1`, the inhibition was -11.5% (inactive).

In the case of `CC(C)(C)C1CCc2onc(C(=O)O)c2C1` (stereo not drawn), the inhibition is -7.72% (inactive).

For the molecule `C/C(=N\NC(=O)Cc1c(C)[nH][nH]c1=O)c1ccc2ccccc2c1`, the inhibition is -1.62% (inactive).

On to `CC(C)C(=O)NNC(=O)c1cc2sccc2s1`, for which the inhibition was -9.47% (inactive).

Consider `Cc1cc(Br)c(NC(=O)CCl)c(Br)c1`, for which the inhibition was 10% (inactive).

As for `CC(=O)Nc1sc(N/N=C\c2ccco2)nc1-c1cccs1`, the inhibition was 2.35% (inactive).

Turning to `Cc1ccc(CONC(=O)c2ccc(OC(F)F)cc2)cc1`, the inhibition is -0.18% (inactive).

Consider `CC1(C)C(c2ccccc2)=[N+]([O-])CN1O`, for which the inhibition was -10.2% (inactive).

As to `Cc1cc(C)n(-c2nc3ccccc3[nH]c2=O)n1`, the inhibition is -9.01% (inactive).

With `O=S(=O)(N/N=C/c1cccc(OC2CSC2)c1)c1ccccc1`, the inhibition is 2.91% (inactive).

With `O=C(NCCCN1CCCC1=O)Nc1ccc(Cl)cc1`, the inhibition was -8.24% (inactive).

As to `Cc1c(C(=O)Nc2ccc3c4c(cccc24)CC3)cccc1[N+](=O)[O-]`, the inhibition is 13.3% (inactive).

With `O=C(Nc1nccs1)c1cc(-c2ccccc2)nc2ccccc12`, the inhibition was 19% (inactive).

As for `Cc1csc(NC(=O)c2cnccn2)n1`, the inhibition is -4.5% (inactive).

Turning to `O=C(Nc1nc(-c2ccc(F)c(F)c2)cs1)c1cnccn1`, the inhibition is 10.2% (inactive).

`O=C(Nc1nccs1)c1cc(-c2ccncc2)nc2ccccc12`: the inhibition was -1.16% (inactive).

On to `O=C(Nc1nc2c(s1)CCCC2)c1cc(-c2ccncc2)nc2ccccc12`, for which the inhibition was 10.1% (inactive).

With `O=C(Nc1nc2c(s1)CCCC2)c1cc(-c2ccccc2)nc2ccccc12`, the inhibition was 14.1% (inactive).

`Cc1ccc(-c2cc(C(=O)Nc3nccs3)c3ccccc3n2)o1`: the inhibition is 12.8% (inactive).

In the case of `Cc1ccc(-c2cc(C(=O)Nc3ccc(S(=O)(=O)Nc4nccs4)cc3)c3ccccc3n2)c(C)c1`, the inhibition was 69.9% (inactive).

For `CC(C)C1(C)N=C(c2ncccc2C(=O)O)NC1=O` (stereo not drawn), the inhibition is -2.93% (inactive).

For `Cc1nn(CC(=O)N2c3ccccc3NC(=O)C2(C)C)c(C)c1[N+](=O)[O-]`, the inhibition is 0.71% (inactive).

As to `Cc1c(NC(=O)C(C)OC(=O)Cc2ccccc2)c(=O)n(-c2ccccc2)n1C` (stereo not drawn), the inhibition was -13.3% (inactive).

Consider `O=C(O)Cn1nnc2ccccc21`, for which the inhibition was -9.61% (inactive).

In the case of `CC(=O)Nc1ccccc1NC(=O)c1ccc(C)c(C)c1`, the inhibition is -3.12% (inactive).

With `Nc1c(C(=O)N/N=C/c2ccc([N+](=O)[O-])cc2)sc2nnc(-c3ccccc3)c(-c3ccccc3)c12`, the inhibition is -2.7% (inactive).

In the case of `O=C(NCC(O)CO)c1ccc2[nH]c3ccccc3c2c1` (stereo not drawn), the inhibition is 1.5% (inactive).

Turning to `Cn1c(N2CCCC2)nc2c1c(=O)n(Cc1cccc(F)c1)c(=O)n2C`, the inhibition was 2.57% (inactive).

Take `Cc1ccc(SCc2cc(=O)[nH]c(N3CCN(Cc4ccc5c(c4)OCO5)CC3)n2)cc1`: the inhibition was 4.26% (inactive).

Consider `Cc1nc(N2CCOCC2)c2cc(-c3ccccc3)sc2n1`, for which the inhibition was 5.12% (inactive).

On to `O=c1cc(-c2ccccc2)nc(N2CCN(Cc3ccccc3)CC2)[nH]1`, for which the inhibition is 16.3% (inactive).

Take `Cc1nc(N2CCN(C)CC2)c2cc(-c3ccccc3)sc2n1`: the inhibition was -3.54% (inactive).

On to `COC(=O)c1cccc(NCN2C(=O)c3ccccc3C2=O)c1`, for which the inhibition was 1.78% (inactive).

In the case of `COc1ccc(CN2CCn3nc(C(=O)NC4CC4)cc3C2=O)cc1`, the inhibition is 0.45% (inactive).

For `CCc1nn(CC(=O)NCCN2CCN(C)CC2)c(=O)c2cc3occc3n12`, the inhibition was 2.11% (inactive).

As for `O=C(Nc1ccccc1F)C1CCCN(S(=O)(=O)c2ccccc2)C1` (stereo not drawn), the inhibition was 1.63% (inactive).

As for `CC(=Nc1ccc2c(c1)nc(CO)n2C)C1=C(O)CC(C)(C)CC1=O`, the inhibition was -0.93% (inactive).

Take `Cc1cc(=O)oc2cc(Oc3ncccn3)ccc12`: the inhibition was -2.26% (inactive).

As for `Cc1cc(=O)oc2cc(Oc3ccc([N+](=O)[O-])cc3[N+](=O)[O-])ccc12`, the inhibition was 51% (inactive).

Take `CC(=O)Nc1cccc(Oc2ncnc3scc(-c4ccccc4)c23)c1`: the inhibition was 1.97% (inactive).

For `CC(=O)Nc1cccc(Oc2ncnc3scc(-c4ccc(C)cc4)c23)c1`, the inhibition was 17.3% (inactive).

As for `Cc1cc(=O)oc2cc(Oc3ccc(C(N)=O)cc3[N+](=O)[O-])ccc12`, the inhibition is -11.6% (inactive).

As for `CCc1cc2c(C)cc(=O)oc2cc1Oc1ncccc1[N+](=O)[O-]`, the inhibition was 1.8% (inactive).

On to `O=C(COC(=O)CCSc1ccc(Cl)cc1)NCc1ccc(Cl)cc1`, for which the inhibition is 1.66% (inactive).

As for `COc1ccc(CCC(=O)N/N=C\c2cccs2)cc1`, the inhibition is 36.8% (inactive).

For the molecule `Cc1ccc(-c2csc3nc(C(C)C)oc(=O)c23)c(C)c1`, the inhibition was 14.9% (inactive).

`COc1cc(C2SC(C)C(=O)N2CCc2ccccc2)cc(OC)c1OC` (stereo not drawn): the inhibition is 6.28% (inactive).

Take `O=C(N/C=C/c1ccccc1)Nc1ccc(Cl)cc1`: the inhibition was 7.4% (inactive).

For the molecule `Cc1cccc(OCC(=O)Nc2ccc3nc(C)sc3c2)c1`, the inhibition was 89.5% (inactive).

Regarding `COc1ccc(CC(=O)Nc2ccc3nc(C)sc3c2)cc1OC`, the inhibition is 2.65% (inactive).

For `Cc1nc2ccc(NC(=O)COc3ccccc3C)cc2s1`, the inhibition is 52.7% (inactive).

As for `COc1ccc(OCC(=O)Nc2nc3ccc(NC(C)=O)cc3s2)cc1`, the inhibition is -3.22% (inactive).

For the molecule `Cc1nc2ccc(NC(=O)COc3ccccc3)cc2s1`, the inhibition was 83.5% (inactive).

Take `Cc1nc2ccc(NC(=O)Cc3cccc(F)c3)cc2s1`: the inhibition was 0.69% (inactive).

Consider `COc1cc(CC(=O)Nc2ccc3nc(C)sc3c2)cc(OC)c1OC`, for which the inhibition is -7.08% (inactive).

Turning to `CC(=O)c1ccc(OCC(=O)Nc2ccc3nc(C)sc3c2)cc1`, the inhibition was 56.8% (inactive).

As for `CCC(C)(C)NC(=O)C(c1cccc(OC)c1)N(C(=O)c1ccn[nH]1)c1cccc(OC)c1` (stereo not drawn), the inhibition is -8.88% (inactive).

For `COCCNC(=O)c1cn(C)c2ccc(S(=O)(=O)N(C)C3CCCCC3)cc2c1=O`, the inhibition was -12% (inactive).

For `COc1ccc(S(=O)(=O)N(CC(=O)N2CCN(C)CC2)c2ccccc2)cc1OC`, the inhibition was -11.1% (inactive).

As for `CCC(CC)C1C(C#N)=C(N)Oc2cc(C)oc(=O)c21` (stereo not drawn), the inhibition was -11.1% (inactive).
